{"source": "PubChem BioAssay (NCATS)", "note": "Values joined by “and” are separate entries in the source; they are usually repeats but may differ in a detail not shown here. Equal values may be shown once. Records with an inconclusive call do not appear. Active and inactive are the calls of the source. Calls follow the shape of the full dose curve."}
{"target": "Vitamin D3 receptor (Homo sapiens) (UniProt P11473)", "sequence (P11473 whole entry, looked up)": "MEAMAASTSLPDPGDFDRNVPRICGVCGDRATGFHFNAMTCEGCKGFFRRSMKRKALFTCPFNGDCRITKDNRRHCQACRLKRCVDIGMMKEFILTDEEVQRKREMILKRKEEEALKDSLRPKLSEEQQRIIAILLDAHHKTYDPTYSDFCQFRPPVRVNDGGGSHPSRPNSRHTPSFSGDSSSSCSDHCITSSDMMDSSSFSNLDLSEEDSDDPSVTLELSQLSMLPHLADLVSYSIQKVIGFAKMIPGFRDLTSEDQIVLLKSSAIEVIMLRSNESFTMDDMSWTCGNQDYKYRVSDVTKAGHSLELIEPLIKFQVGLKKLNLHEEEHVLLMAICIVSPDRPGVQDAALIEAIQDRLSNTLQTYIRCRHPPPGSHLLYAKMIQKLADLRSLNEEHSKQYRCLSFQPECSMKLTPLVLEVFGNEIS", "test": "qHTS assay for small molecule agonists of vitamin D receptor signaling (AID 588543);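 also: 0% = DMSO basal and 100% = reference agonist control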", "details": "HEK293T VDR-UAS-bla, beta-lactamase ratio, 16 h; series mostly up to 76.8 µM; activation: at the top concentration", "in_short": "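VDR-UAS-bla HEK293T cells, 2000/well, 2% charcoal-stripped FBS; compound titration 16 h at 37 C; CCF4 beta-lactamase ratio read. Normalized to 50 nM 1-alpha,25-dihydroxyvitamin D3 (100%) and DMSO; Hill fit gives EC50, efficacy.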"}
{"compound": "O=C(O)COc1ccc(Cl)cc1Cl", "outcome": "inactive"}
{"compound": "ClC1=C(Cl)C2(Cl)C3C4C=CC(C4)C3C1(Cl)C2(Cl)Cl", "note": "(configuration not stated)", "activation": "-0.474% (inactive)"}
{"compound": "c1ccc(N=Nc2ccccc2)cc1", "outcome": "inactive"}
{"compound": "CCOCN(C(=O)CCl)c1c(C)cccc1CC", "outcome": "inactive"}
{"compound": "CCNc1nc(Cl)nc(NC(C)C)n1", "outcome": "inactive"}
{"compound": "ClC1=C(Cl)C2(Cl)C3C4CC(C5OC45)C3C1(Cl)C2(Cl)Cl", "note": "(configuration not stated)", "activation": "0.691% (inactive)"}
{"compound": "ClC(Cl)=C(c1ccc(Cl)cc1)c1ccc(Cl)cc1", "outcome": "inactive"}
{"compound": "CCc1cccc(CC)c1N(COC)C(=O)CCl", "activation": "-6.48% (inactive)"}
{"compound": "C/C=C/c1ccc2c(c1)OCO2", "activation": "0.261% (inactive)"}
{"compound": "C=CCc1ccc2c(c1)OCO2", "activation": "-2.35% (inactive)"}
{"compound": "COP(=S)(OC)Oc1ccc([N+](=O)[O-])cc1", "outcome": "inactive"}
{"system": "not listed separately", "test": "qHTS assay for small molecule agonists of retinoid X receptor alpha signaling (AID 588544);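 as to activation: 0% = DMSO basal wells and 100% = reference agonist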", "details": "HEK293T RXRa-UAS-bla, beta-lactamase reporter, 18 h; 530 nm emission"}
{"compound": "O=C(O)COc1ccc(Cl)cc1Cl", "max response": "29.1%"}
{"compound": "O=S1OCC2C(CO1)C1(Cl)C(Cl)=C(Cl)C2(Cl)C1(Cl)Cl", "note": "(configuration not stated)", "max response": "-15.4%"}
{"compound": "c1ccc(N=Nc2ccccc2)cc1", "max response": "8.95% and -1.18%"}
{"compound": "CNC(=O)O/N=C/C(C)(C)SC", "max response": "-12.4% and 19.1% and 1.84%"}
{"compound": "CCNc1nc(Cl)nc(NC(C)C)n1", "max response": "15.9% and 26.8%"}
{"compound": "C=CCc1ccc(OC)cc1", "max response": "-5.04%"}
{"compound": "ClC(Cl)=C(c1ccc(Cl)cc1)c1ccc(Cl)cc1", "max response": "8.46%"}
{"compound": "CCc1cccc(CC)c1N(COC)C(=O)CCl", "max response": "19.2%"}
{"compound": "C/C=C/c1ccc2c(c1)OCO2", "max response": "-11.2%"}
{"compound": "C=CCc1ccc2c(c1)OCO2", "max response": "1.6%"}
{"compound": "COP(=S)(OC)Oc1ccc([N+](=O)[O-])cc1", "max response": "-22.5% and 4.79%"}
{"target": "Retinoic acid receptor RXR-alpha (Homo sapiens) (UniProt P19793)", "sequence (P19793 whole entry, looked up)": "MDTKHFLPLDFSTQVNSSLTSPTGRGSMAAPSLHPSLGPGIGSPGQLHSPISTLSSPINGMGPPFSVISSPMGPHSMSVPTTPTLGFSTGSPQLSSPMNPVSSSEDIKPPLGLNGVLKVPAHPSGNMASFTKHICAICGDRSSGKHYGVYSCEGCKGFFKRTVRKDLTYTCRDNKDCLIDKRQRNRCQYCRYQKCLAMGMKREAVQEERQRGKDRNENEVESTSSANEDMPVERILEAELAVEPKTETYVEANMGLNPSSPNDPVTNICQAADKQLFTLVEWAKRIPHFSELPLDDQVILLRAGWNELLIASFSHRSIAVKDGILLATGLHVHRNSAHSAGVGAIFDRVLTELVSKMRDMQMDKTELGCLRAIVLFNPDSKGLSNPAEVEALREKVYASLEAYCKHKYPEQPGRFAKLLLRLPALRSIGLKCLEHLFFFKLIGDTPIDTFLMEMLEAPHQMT", "test": "qHTS assay for small molecule agonists of retinoid X receptor alpha signaling (AID 588544);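 as to activation: 0% = DMSO basal wells and 100% = reference agonist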", "details": "HEK293T RXRa-UAS-bla, beta-lactamase reporter, 18 h; series mostly up to 76.7 µM; activation: at the top concentration"}
{"compound": "O=C(O)COc1ccc(Cl)cc1Cl", "activation": "-10.2% (inactive)"}
{"compound": "c1ccc(N=Nc2ccccc2)cc1", "Potency": "inactive"}
{"compound": "CNC(=O)O/N=C/C(C)(C)SC", "Potency": "inactive"}
{"compound": "C=CCc1ccc(OC)cc1", "activation": "-3.58% (inactive)"}
{"compound": "ClC(Cl)=C(c1ccc(Cl)cc1)c1ccc(Cl)cc1", "activation": "-12.2% (inactive)"}
{"compound": "C/C=C/c1ccc2c(c1)OCO2", "activation": "2.61% (inactive)"}
{"compound": "C=CCc1ccc2c(c1)OCO2", "activation": "9.56% (inactive)"}
{"target": "Thyroid hormone receptor beta (Homo sapiens) (UniProt P10828)", "sequence (P10828 whole entry, looked up)": "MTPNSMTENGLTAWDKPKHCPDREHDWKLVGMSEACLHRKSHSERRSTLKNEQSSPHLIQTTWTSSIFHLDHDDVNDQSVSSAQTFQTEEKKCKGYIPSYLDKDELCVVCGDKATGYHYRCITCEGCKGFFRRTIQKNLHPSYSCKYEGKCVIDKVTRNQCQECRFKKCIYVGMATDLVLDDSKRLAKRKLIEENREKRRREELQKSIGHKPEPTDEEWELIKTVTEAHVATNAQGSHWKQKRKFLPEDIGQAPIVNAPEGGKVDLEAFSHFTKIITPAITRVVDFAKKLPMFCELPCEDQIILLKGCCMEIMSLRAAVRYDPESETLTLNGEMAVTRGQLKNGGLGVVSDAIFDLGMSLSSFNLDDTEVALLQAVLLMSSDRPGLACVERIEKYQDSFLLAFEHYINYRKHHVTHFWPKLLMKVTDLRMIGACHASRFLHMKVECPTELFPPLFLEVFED", "test": "qHTS assay for small molecule agonists of thyroid hormone receptor beta signaling (AID 588545)", "details": "TR-UAS-bla GripTite HEK 293, beta-lactamase ratio, agonist mode, 18 h, percent of T3 response, DMSO as zero; series mostly up to 76.7 µM; activation: at the top concentration", "in_short": "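Cells (2500/well) were seeded, incubated 4 hrs at 37 C, dosed with a compound series, incubated 18 hrs, loaded with CCF4 dye for 2 hrs at RT, then read for fluorescence. Data were scaled between DMSO (0%) and 10 nM T3 (100%).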"}
{"compound": "c1ccc(N=Nc2ccccc2)cc1", "outcome": "inactive"}
{"compound": "CNC(=O)O/N=C/C(C)(C)SC", "outcome": "inactive"}
{"compound": "ClC1=C(Cl)C2(Cl)C3C(Cl)C=CC3C1(Cl)C2(Cl)Cl", "note": "(configuration not stated)", "activation": "-25.8% (inactive)"}
{"compound": "ClC1=C(Cl)C2(Cl)C3C4CC(C5OC45)C3C1(Cl)C2(Cl)Cl", "note": "(configuration not stated)", "activation": "-21.3% (inactive)"}
{"compound": "CCc1cccc(CC)c1N(COC)C(=O)CCl", "activation": "-12.2% (inactive)"}
{"compound": "C/C=C/c1ccc2c(c1)OCO2", "activation": "-10.3% (inactive)"}
{"system": "not listed separately", "test": "qHTS assay for small molecule antagonists of retinoid X receptor alpha signaling (AID 588546);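 also: cells stimulated with 9-cis-retinoic acid as agonist; % is scaled to controls: 0 for no effect and ±100 for the full control effect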", "details": "HEK293T RXRa-UAS-bla, beta-lactamase ratio, antagonist mode; measured here: W530 green channel, cytotoxicity proxy", "in_short": "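Beta-lactamase reporter inhibition, read as CCF4 fluorescence ratio (ex 405, em 460/530 nm) after 2 h at RT. HEK293T UAS-bla cells, 2500/well, were stimulated with 9-cis-RA at 500 or 100 nM final alongside test compound for 18 h at 37 C.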"}
{"compound": "ClC1=C(Cl)C2(Cl)C3C4C=CC(C4)C3C1(Cl)C2(Cl)Cl", "note": "(configuration not stated)", "max response": "-0.359%"}
{"compound": "O=S1OCC2C(CO1)C1(Cl)C(Cl)=C(Cl)C2(Cl)C1(Cl)Cl", "note": "(configuration not stated)", "max response": "1.46%"}
{"compound": "c1ccc(N=Nc2ccccc2)cc1", "max response": "-17.4% and -6.96%"}
{"compound": "CNC(=O)O/N=C/C(C)(C)SC", "max response": "-9.38% and -5.02% and 4.99%"}
{"compound": "CCNc1nc(Cl)nc(NC(C)C)n1", "max response": "3.95% and -7.9%"}
{"compound": "C=CCc1ccc(OC)cc1", "max response": "-1.65%"}
{"compound": "ClC1=C(Cl)C2(Cl)C3C(Cl)C=CC3C1(Cl)C2(Cl)Cl", "note": "(configuration not stated)", "max response": "-16.9%"}
{"compound": "ClC(Cl)=C(c1ccc(Cl)cc1)c1ccc(Cl)cc1", "max response": "-0.142% and -15.3%"}
{"compound": "CCc1cccc(CC)c1N(COC)C(=O)CCl", "max response": "18.2%"}
{"compound": "C/C=C/c1ccc2c(c1)OCO2", "max response": "-8.06%"}
{"compound": "C=CCc1ccc2c(c1)OCO2", "max response": "-5.37%"}
{"compound": "COP(=S)(OC)Oc1ccc([N+](=O)[O-])cc1", "max response": "-15.3% and -6.14%"}
